Source: the supplement of paper PMC3334620
In all, about 33,000 sequences were measured (“E-score (-0.5 to 0.5)”: median about -0.043, highest 2% from about 0.37 on). The full list was thinned out, with the highest values kept by preference.

biological target: T1, Upc2 (UniProt Q12151); experiment: PBM E-score (8-mer binding enrichment) (E-score (-0.5 to 0.5)); higher = stronger / more preferred TF binding; conditions: protein concentration: 200 nM; construct: GST-full length
T1 sequence: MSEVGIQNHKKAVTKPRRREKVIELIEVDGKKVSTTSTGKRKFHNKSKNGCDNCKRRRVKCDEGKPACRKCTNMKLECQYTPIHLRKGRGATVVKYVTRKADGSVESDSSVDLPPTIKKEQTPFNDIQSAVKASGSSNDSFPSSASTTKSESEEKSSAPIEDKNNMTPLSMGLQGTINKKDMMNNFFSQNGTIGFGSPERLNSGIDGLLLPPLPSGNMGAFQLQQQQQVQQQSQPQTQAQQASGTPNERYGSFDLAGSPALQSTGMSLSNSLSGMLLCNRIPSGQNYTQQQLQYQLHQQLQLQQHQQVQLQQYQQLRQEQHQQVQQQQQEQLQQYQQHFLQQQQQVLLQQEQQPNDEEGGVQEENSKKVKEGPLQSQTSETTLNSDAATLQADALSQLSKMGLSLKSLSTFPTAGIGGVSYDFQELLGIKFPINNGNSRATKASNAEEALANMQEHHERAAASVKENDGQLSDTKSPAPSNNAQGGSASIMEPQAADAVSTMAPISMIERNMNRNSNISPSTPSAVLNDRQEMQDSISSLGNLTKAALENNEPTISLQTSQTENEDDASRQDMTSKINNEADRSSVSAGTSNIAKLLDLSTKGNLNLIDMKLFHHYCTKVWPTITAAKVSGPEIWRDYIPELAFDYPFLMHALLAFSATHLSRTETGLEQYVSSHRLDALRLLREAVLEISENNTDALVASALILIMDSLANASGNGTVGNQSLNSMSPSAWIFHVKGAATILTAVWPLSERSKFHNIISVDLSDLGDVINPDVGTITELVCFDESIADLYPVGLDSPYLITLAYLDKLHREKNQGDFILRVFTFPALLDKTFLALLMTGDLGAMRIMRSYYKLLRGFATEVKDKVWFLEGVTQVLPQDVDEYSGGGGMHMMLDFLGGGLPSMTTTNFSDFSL
Experimental: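 Universal 'all 10-mer' protein binding microarrays (Agilent AMADID 015681) probed with GST-tagged S. cerevisiae TFs (full-length or DBD) made by in vitro transcription/translation (PURExpress), about 100-200 nM. Bound TF was detected with fluorescent anti-GST. Each ungapped 8-mer (which stands for itself and its reverse complement) is scored by the PBM enrichment score (E-score), a modified Wilcoxon-Mann-Whitney statistic from -0.5 to +0.5, computed with the Universal PBM Analysis Suite. Scale: above 0.35 generally sequence-specific binding.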

Sequence | PBM E-score
AGCGAGCT | 0.225
ACAGTACC | -0.176
AGTTATAC | 0.333
CGTTAAGC | 0.432
CCGCCCAG | -0.0999
AGAACGAG | 0.42
CTACGGGC | -0.0221
CCGATACG | 0.392
AATTCGTG | -0.0513
GTGAACAA | 0.128
CCTCGTTC | 0.46
CCGTACGG | 0.374
CGCATACC | 0.212
ATCTTCCG | 0.168
CGTATATC | 0.454
CGCGAGAA | 0.0746
AACCCTCT | -0.202
CAGAATTC | -0.03
AACGACAG | 0.419
ATTAAACG | 0.461
TACGATCA | 0.422
GATCTTAA | 0.159
GGAACGTA | 0.282
AGAATCAG | -0.0805
GAAGTGCA | -0.153

Sequence | PBM E-score
CCAAAACG | 0.114
GTGACCGA | 0.11
GCTCCACC | -0.0776
ACCACTGG | -0.0523
AGCTATAC | 0.309
GGTATACC | 0.214
GAGTGTGA | 0.156
CTACGGGA | 0.00845
AAGGAAAG | -0.171
ACTGTAGG | -0.117
AAGCGGCT | -0.0364
CGGTACGA | 0.474
CAGCATAA | -0.0242
ACTACGAC | 0.272
ATCCCCTC | -0.0985
TCGTTAAA | 0.466
ACCAAACG | 0.4
ACAAGCCC | -0.1
AGTCGTAG | 0.291
AACGACTA | 0.379
GCTCGTGA | 0.00182
TATATCAA | -0.04
CGAATTCA | 0.0713
TGATCCAA | -0.132
GTTTCGTA | 0.446

Sequence | PBM E-score
AATCTGAA | -0.00542
AGCTCAGA | -0.0803
AATACGAT | 0.395
CGTATGGA | 0.423
TATGCGCA | 0.0561
AGTCTATC | -0.159
CTTAGCGC | 0.126
AATCAAAA | -0.0286
CTTGGATA | -0.103
CAAGGTTA | 0.0313
CATTCGTC | 0.0696
GTACGGAA | 0.377
CGGGGCAG | 0.131
AGAACAAA | 0.103
CACGACGC | 0.0689
AGCCGTGG | -0.17
GCGTTTCA | -0.0903
CAACGACC | 0.221
CTACGAAC | 0.333
CAATACGA | 0.419
CCTCATAG | -0.226
AACTATGC | 0.051
ATTCGTCC | 0.0624
CACGAGAA | 0.0693
GCTTAGCA | -0.00347

Sequence | PBM E-score
CCGAACGG | 0.199
CGTACATC | 0.352
GTTCGTAA | 0.424
ACGACGGA | 0.37
CGAGAGAA | 0.113
ATATATCC | 0.0459
ACACGGGG | -0.0346
ACTATGAA | -0.0506
AAACGAAA | 0.46
GGCGTTAA | 0.161
GGTACCAC | -0.18
TCGTAGAA | 0.39
AGTACGGC | 0.299
ATCCCGTA | 0.373
ACGGTGGG | 0.134
ATAGAACG | 0.253
GGTTCGTA | 0.445
CCGGTTAG | 0.0696
CGCCGTAA | 0.285
CCATCGTC | -0.0745
AGTTCAGA | -0.0704
ATAGAGGC | -0.0461
ATTCGTTA | 0.346
GCGGTACA | -0.0545
AGTTCGTA | 0.439

Sequence | PBM E-score
ATCTCCTG | -0.0597
AAGCGATA | 0.205
CACGACCG | 0.00924
CAAAAGCA | 0.0182
CGATACAA | 0.0776
ATCGAGAT | -0.0275
CTCGTAGA | 0.404
ACCAGGAC | -0.0418
CATCGATC | -0.0852
TCATACCA | -0.0495
CGGGAACA | 0.184
CTGTACGC | 0.375
CCGTACAC | 0.382
GGACGACC | -0.212
CATTGGTA | -0.184
GGCGTTTA | 0.378
CTCAATAA | -0.213
AAGATCAT | 0.0203
AACGTATT | 0.212
CACGACGG | 0.129
AATCGAGT | 0.0695
CAACGATA | 0.228
AAGCGTAT | 0.33
GGATTGTA | 0.107
ATAAGTCC | -0.0003

Sequence | PBM E-score
AGTACCCA | -0.131
AGGTCTCA | -0.221
CTAATGTC | -0.171
AAGAACGT | 0.108
GGCAACAA | 0.0296
GAAGGCGC | -0.132
CTCGTAAG | 0.43
ATTTTACC | 0.00835
ACGTTCAT | 0.169
ACGACGGC | 0.333
TAAGTAAA | -0.00508
AAAGGCTA | -0.173
AATATACG | 0.465
GGCAGGAA | -0.24
GACAACCC | 0.0735
AGCGTTCC | 0.117
AGTACAAG | -0.052
GGACGTAC | 0.138
AGAGGCCT | -0.0685
CTCACGAC | -0.146
ACGAGGTA | 0.382
GGGACGAC | -0.244
TGCGACCA | 0.0986
AGTACACG | 0.198
TCGTTCCA | 0.46

Sequence | PBM E-score
CTTGAAGC | -0.183
CCGACAGG | -0.0268
AACTCGTG | 0.178
GATTGTGA | -0.112
CGTTCCGA | 0.361
ACACGACC | 0.154
ATTTCTTC | -0.026
ATATATAC | 0.265
ATCCACCC | -0.179
ATATAATA | -0.0226
AAGGTACG | 0.393
CATCGTTC | 0.416
GTCTCACA | -0.0791
CCGTAAAG | 0.395
ATATAAAC | 0.187
ACAGCTAT | -0.0224
GATCAATC | -0.104
TACGAGAA | 0.447
GACGTTAA | 0.154
AAGCTGGT | -0.0392
CTTAGATC | -0.0871
AGCGAACA | 0.19
